Experimental data from PMC10163288.
These entries were drawn from the full list. No count for the full screen is at hand.

B1: il10ra_site1_sap_19_mot_HHH_b2_00335_000000038_0001_43_57_H_._HHH_b1_03234_0001_0000400063_0000002_0_0001 (protein)
chain: SSSSEAVKRVAELLREASKLQNDGNPEEAERVAEEALEVAEEGNNPLLEWQARFLLHRIRNSSSS
B2: il10ra_site1_normal_mot_HHH_b1_02708_af2_000000019_0001_23_39_H_._e0a7e7c149437fae01dc270677924e9f_0001_1_0001_0000100001_0000001_0 (protein)
chain: SLEEEVTELVRELGLPPMVESAVRSFVLAKELGDEEYLKIAEHFLEAQARRDPNVEEVLRFLRER
B3: il10ra_site1_normal_mot_HHH_b2_04646_000000019_0001_1_20_H_._HHH_b2_05789_af2_0001_0000400029_0000001_0 (protein)
chain: SSSSSDEEEAREEAERLLEEAEQIEDRHEVARLLYRASRLAAEGQDDELARRLVKLFARLSSSSS
B4: il10ra_site1_normal_mot_HHH_b2_00475_000000107_0001_44_57_H_._HHH_b2_01638_af2_0001_0000900052_0000002_0 (protein)
chain: SSSSEAEQRVAELLFRALRLLYEGNPEEAKEVVEEARRLAEENNDEELEEYVRILKHFIESHSSS
B5: il10ra_site1_normal_mot_8756ee2cf497b5429c717dfc0c0bcfd6_0001_000000186_0001_1_13_H_._HHH_b2_00335_af2_0001_0000300021_0000001_0_af2pred_0001 (protein)
chain: SSSSSDRLRELLELLRRIIELSRDGDPEEARKLIEEAQELAEELNDEVAKAILEFLEEHVNSSSS
B6: il10ra_site1_normal_mot_HHH_b1_00999_000000080_0001_41_55_H_._HHH_b1_02031_af2_0001_0000100001_0000001_0 (protein)
chain: SSSSSDEEEEEVERLLEEAEKIPDPRERNEILLEALHIALELGDEELLQLVWKVVKELGSSSSSS
B7: il10ra_site1_normal_mot_HHH_b1_05326_000000242_0001_1_20_H_._HHH_b1_05311_0001_0000100004_0000001_0 (protein)
chain: SSSSSSDEALELSRRAFKAALHGNPEEARELLEEALELAEERGDERLARIIQDLLKVLSSSSSSS
B8: il10ra_site1_sap_12_mot_HHH_b1_06789_af2_000000041_0001_1_20_H_._HHH_b2_05839_af2_0001_0000300031_0000002_0_0001 (protein)
chain: SSSSSDEEEIEELLREIKELLENNDRERALELIQEALRVIFQHSDEEALRELFELVRKLGSSSSS
B9: il10ra_site1_sap_22_mot_HHH_b2_03220_af2_000000223_0001_23_40_H_._HHH_b1_01542_0001_0000500044_0000001_0_0001_af2pred_0001 (protein)
chain: SSSSSEEEVEELERRIEELLEEGNRHEAAALILRLFALAHELRDPEVEEEARRLAQLAANSSSSS
B10: il10ra_site1_normal_mot_HHH_b2_06857_af2_000000179_0001_42_54_H_._HHH_b1_05676_af2_0001_0000100011_0000001_0 (protein)
chain: SSSSDETEEVVELLRRAAELHSDGDHEEARRLLEEAQELAEELGNELLRYQIEFAERSLDSSSSS
B11: il10ra_site1_sap_25_mot_HHH_b1_01879_000000050_0001_1_18_H_._HHH_b1_08444_0001_0000100004_0000001_0_0001 (protein)
chain: SSSSSTQELYELSRKAMELLRNGNPEEAEKLLEEALELAEEEGNWAAIVALRYILRAIRRSSSSS
B12: il10ra_site1_sap_17_mot_HEEHE_1605_000000211_0001_40_56_H_._9e622f7d73aa0ff91040b48e8c7f7504_0001_1_af2_0001_0000600013_0000002_0_0001 (protein)
chain: SSSSSDANHEALELVLEAMHAMLRGDREEAERLLEEALELAREGNNERLAKQIEILLENASSSSS
B13: il10ra_site1_normal_mot_HHH_b1_04065_000000255_0001_41_56_H_._HHH_b1_07236_0001_0000100003_0000001_1 (protein)
chain: SSSSDEEYRREVEELLEEAEQIEDPHERAEVLARALRRAYEGRDPELFRLVDRVAIELYFSSSSS
B14: il10ra_site1_sap_21_mot_HHH_b2_06979_000000158_0001_42_57_H_._HHH_b1_00540_af2_0001_0000100003_0000001_0_0001 (protein)
chain: SSSTLTERIYKLSEKALELLKQGDTEEAEEVVEEAIELAEEAGSRVLAHVLEFLLEAIKRRSSSS
B15: il10ra_site1_normal_mot_HHH_b2_06090_af2_000000001_0001_1_19_H_._HHH_b1_07022_0001_0000500035_0000001_0 (protein)
chain: SSSSSQEVAELIIEAFRLLLRGDEEEVERLLEELKELAEELNDPALRRLVEILEEAIKAASSSSS
B16: il10ra_site1_sap_19_mot_HHH_b2_07521_000000141_0001_20_37_H_._HHH_b1_07537_af2_0001_0000400008_0000001_0_0001 (protein)
chain: SSSSSDEERLEELLEELKELLEEGDRERFLRVALEVLRLAFQSSDEEALQAVWRLVKKWGSSSSS
B17: il10ra_site1_normal_mot_HHH_b1_03094_000000294_0001_1_20_H_._HHH_b1_05478_af2_0001_0000100005_0000001_0 (protein)
chain: SSSSDEENQEALELSLEALRLALRGDPEKAREVLEEAFELAERANNERLLRIIEELLEALHSSSS
B18: il10ra_site1_normal_mot_HHH_b1_06789_af2_000000041_0001_1_20_H_._HHH_b1_02788_0001_0000100006_0000001_0 (protein)
chain: SSSSDLEEEIEEAIEEARENGDELIVQILEILLRQIRRDGSPNARWLVRQVIKALKNLLENSSSS
B19: il10ra_site1_sap_24_mot_HHH_b2_06857_af2_000000179_0001_42_54_H_._HHH_b1_04179_af2_0001_0000200006_0000001_1_0001 (protein)
chain: SSSSSDATRELYRLSKEAAELLAEGNPEEAQRVAEEAFELAEEAGNRVLLHAIEHLLRDISSSSS
B20: il10ra_site1_normal_mot_HHH_b2_07521_000000141_0001_20_37_H_._HHH_b1_01332_0001_0000100002_0000001_0_af2pred_0001 (protein)
chain: SSSSDEEEKRLRLALRLARFLIEQGDEEAARKLLEWIRELAKRANDEEALEEAQRLLEEVGSSSS
B21: il10ra_site1_normal_mot_HHH_b1_01879_000000050_0001_1_18_H_._HHH_b1_04021_0001_0000200009_0000001_0_af2pred_dldesign_0_af2pred (protein)
chain: SSSSSELDALLAALEAAVAAGDEAAVRELSVRVSRLALEANNKEVLKKVFDLMVDFYKKLSSSSS
B22: il10ra_site1_sap_20_mot_HHH_b1_05126_000000053_0001_38_52_H_._HHH_b2_05116_af2_0001_0000900047_0000001_0_0001 (protein)
chain: SSDEREELKEEVEEEVEKAVENKDPELVKEIIAKALMEAARLRDDQLSMAIIRIYARANQLLQSS
B23: il10ra_site1_normal_mot_HHH_b2_08144_af2_000000046_0001_38_52_H_._HHH_b1_00696_0001_0000600035_0000001_0 (protein)
chain: SSSSTEEIQRIMELLRRAAELLNEGNPEEAEKLIEEAEELVKEANDPLLEIQLRFLERDINSSSS
B24: il10ra_site1_sap_23_mot_HHH_b1_01233_000000085_0001_1_18_H_._HHH_b1_01214_0001_0000100002_0000001_0_0001 (protein)
chain: SSSSDEEHIEELARAVERQLEQLSKYDPRLLERLAEAARKALELWDEELAREIEELAKELLSSSS
B25: il10ra_site1_normal_mot_HHH_b2_00984_000000042_0001_1_20_H_._HHH_b2_02613_af2_0001_0000700025_0000001_0 (protein)
chain: SSSSSTEEEIEELIKKAEEAAENGDPRKAFELLAEASRYALELGDAELLQEIWELIKKLNSSSSS
B26: il10ra_site1_sap_23_mot_HHH_b1_03574_000000194_0001_1_18_H_._HHH_b1_05868_0001_0000200012_0000002_0_0001 (protein)
chain: SSSSSDRDELYELIEEALELLARGNPEEAERVLEEARELAEELGNRVFLVVIRFLLKDIKSSSSS
B27: il10ra_site1_normal_mot_HHH_b1_05056_000000217_0001_1_20_H_._HHH_b2_04285_0001_0000100002_0000001_0 (protein)
chain: SSSSDLEEEIERLEEELREARERGDKELALQLLLRLLRLAYETRDEELLRELWEIVRKLFSSSSS
B28: il10ra_site1_normal_mot_HHH_b1_04693_000000238_0001_19_36_H_._HHH_b2_06085_af2_0001_0000700026_0000002_0 (protein)
chain: SSSSSDQELYELIRELIELLLEGDEEEIERLEEEIEKLAKELNNRVLLFVARAARRLQEKSSSSS
B29: il10ra_site1_sap_20_mot_HHH_b1_08622_000000192_0001_23_40_H_._HHH_b2_06485_0001_0000100001_0000003_0_0001_af2pred_0001 (protein)
chain: SSSSSEFEEAIKAARESIEHALRLGDDEKVEQALRLLERLARDANDEEAEKFIEEVEELLSSSSS
B30: il10ra_site1_sap_11_mot_HHH_b1_00456_000000263_0001_1_17_H_._HHH_b2_06141_0001_0000200005_0000001_0_0001_af2pred_0001 (protein)
chain: SSSSDIAERLVELALEAARLAAERGDPEAVRRALEQAEHLAKLNNNPELEEEVKELEEELSSSSS
B31: il10ra_site1_sap_15_mot_HHH_b1_00814_af2_000000078_0001_43_57_H_._HHH_b2_00250_af2_0001_0000100010_0000001_0_0001_af2pred_0001 (protein)
chain: SSSSSRSAEEAIRRLLRAAKQLEDEERLKLAIRDALAAAEFLGNEELVEELRKILEELRSSSSSS
B32: il10ra_site1_sap_28_mot_HHH_b2_01776_000000118_0001_38_52_H_._HHH_b1_02755_0001_0000100001_0000001_0_0001_af2pred_0001 (protein)
chain: SSSSDEELLEHLLRALKQVVELGDEERAKLTIKFIKRLAELHNDEEVEKRLRELEELVEELSSSS
B33: il10ra_site1_normal_mot_HHH_b1_02809_af2_000000277_0001_40_57_H_._HHH_b1_00768_af2_0001_0000200008_0000001_0 (protein)
chain: SSSSSSDANETAARLIRAAYRGDEELFEELREELEELIERYGDPRLRLALQFAEALFRELSSSSS
B34: il10ra_site1_sap_22_mot_HHH_b1_00169_000000276_0001_1_18_H_._HHH_b1_00842_0001_0000200007_0000001_0_0001 (protein)
chain: SSSSDEEREELYEILEEVIKLASEGDEEEFEELVREAEELAKELGNWVVRHVLELLRRDLSSSSS
B35: il10ra_site1_normal_mot_HHH_b2_01397_000000078_0001_23_39_H_._HHH_b2_08075_0001_0000300026_0000002_0_af2pred_0001 (protein)
chain: SSSSDERVKLTLRFAEALAKHGDRRAVELLLRAARQLAERDGDEELEELIEEVEERVRELLSSSS
B36: il10ra_site1_normal_mot_HHH_b1_05357_000000034_0001_23_39_H_._HHH_b1_03625_af2_0001_0000700020_0000001_0 (protein)
chain: SSSSSDEKEVTHILIQAYAAANHGNPEEAEELLKEAKEIAEEINNERLKLSIEKVEEILRSSSSS
B37: il10ra_site1_sap_13_mot_HHH_b2_00943_af2_000000149_0001_1_17_H_._HHH_b1_02941_af2_0001_0000200003_0000001_0_0001 (protein)
chain: SSSSDVSREAYELSRRAAELHSEGNPEEARELLEEAEELLREAGDRVILHNVEYVLELLNSSSSS

These binders were tested against il10ra, Q13651 (assay: yeast display titration).
Sequence of il10ra, Q13651 (Q13651 whole entry): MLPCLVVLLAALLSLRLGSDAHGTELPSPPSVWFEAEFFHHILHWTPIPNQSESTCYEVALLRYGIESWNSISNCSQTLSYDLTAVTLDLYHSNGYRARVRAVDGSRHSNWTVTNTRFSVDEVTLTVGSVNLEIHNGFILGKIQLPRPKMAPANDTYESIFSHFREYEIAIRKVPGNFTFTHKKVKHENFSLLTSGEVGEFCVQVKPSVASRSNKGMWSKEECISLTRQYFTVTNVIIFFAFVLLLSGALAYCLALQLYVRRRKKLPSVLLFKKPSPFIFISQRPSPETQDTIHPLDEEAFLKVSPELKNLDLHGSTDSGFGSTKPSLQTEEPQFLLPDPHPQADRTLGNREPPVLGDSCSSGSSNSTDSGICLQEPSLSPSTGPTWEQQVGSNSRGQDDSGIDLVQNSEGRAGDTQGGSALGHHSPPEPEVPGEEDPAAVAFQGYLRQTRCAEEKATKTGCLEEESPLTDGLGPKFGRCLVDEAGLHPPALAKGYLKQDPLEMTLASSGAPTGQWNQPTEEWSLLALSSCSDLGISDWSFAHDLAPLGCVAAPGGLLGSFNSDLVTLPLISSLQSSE

Apparent Kd, inactive:
B1 no binding seen, B2 no binding seen, B3 no binding seen, B4 no binding seen, B5 no binding seen, B6 no binding seen, B7 no binding seen, B8 no binding seen, B9 no binding seen, B10 no binding seen, B11 no binding seen, B12 no binding seen, B13 no binding seen, B14 no binding seen, B15 no binding seen, B16 no binding seen, B17 no binding seen, B18 no binding seen, B19 no binding seen, B20 no binding seen, B21 no binding seen, B22 no binding seen, B23 no binding seen, B24 no binding seen, B25 no binding seen, B26 no binding seen, B27 no binding seen, B28 no binding seen, B29 no binding seen, B30 no binding seen, B31 no binding seen, B32 no binding seen, B33 no binding seen, B34 no binding seen, B35 no binding seen, B36 no binding seen, B37 no binding seen
